According to PubChem BioAssay (NCI):
Compounds without any hit were thinned out: in the full panel of roughly 83,000, 20% have a hit.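 Plates (96-well) were seeded with cells, treated with compound at one concentration, and incubated for 48 hours before percent growth was determined.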 Activity calls are given as the source filed them. How the source made its calls: active means growth percent below 10; inactive means the rest.

How the values were obtained:
Assay in all cases: NCI-60 one-dose screen, 48 h (100 = growth as untreated, 0 = no growth, -100 = all killed)
Conditions in all cases: 10 µM unless noted
NCI-H23 lung = test system: NCI-H23 lung
NCI-H226 lung = test system: NCI-H226 lung
NCI-H322M lung = test system: NCI-H322M lung
HOP-62 NSCLC = test system: HOP-62 NSCLC
NCI-H460 lung = test system: NCI-H460 lung
HOP-92 NSCLC = test system: HOP-92 NSCLC
NCI-H522 lung = test system: NCI-H522 lung
A549/ATCC NSCLC = test system: A549/ATCC NSCLC
786-0 renal = test system: 786-0 renal
COLO 205 colon = test system: COLO 205 colon
DU-145 prostate = test system: DU-145 prostate
K-562 leukemia = test system: K-562 leukemia
MALME-3M melanoma = test system: MALME-3M melanoma
MDA-MB-231 breast = test system: MDA-MB-231 breast
RXF 393 renal = test system: RXF 393 renal
SF-268 CNS = test system: SF-268 CNS
SF-295 CNS = test system: SF-295 CNS
SF-539 CNS = test system: SF-539 CNS
UACC-257 melanoma = test system: UACC-257 melanoma
M14 melanoma = test system: M14 melanoma

Measured: growth

COc1ccc(NC2=C(Sc3nc(C)cc(C)n3)C(=O)N(Cc3ccccc3)C2=O)cc1Cl
inactive: NCI-H23 lung 84.5% [30 µM] | NCI-H226 lung 79.9% [30 µM] | NCI-H322M lung 111% [30 µM] | HOP-62 NSCLC 96.3% [30 µM] | NCI-H460 lung 60.7% [30 µM] | HOP-92 NSCLC 26.9% [30 µM] | NCI-H522 lung 85.7% [30 µM] | A549/ATCC NSCLC 74.3% [30 µM] | 786-0 renal 80.4% [30 µM] | COLO 205 colon 110% [30 µM] | DU-145 prostate 113% [30 µM] | K-562 leukemia 69.7% [30 µM] | MALME-3M melanoma 95.4% [30 µM] | MDA-MB-231 breast 85.4% [30 µM] | RXF 393 renal 50.8% [30 µM] | SF-268 CNS 57.8% [30 µM] | SF-295 CNS 39.6% [30 µM] | SF-539 CNS 101% [30 µM] | UACC-257 melanoma 43.9% [30 µM] | M14 melanoma 95.9% [30 µM]

Cn1c(NCCc2ccc(O)c(O)c2)nc2c1c(=O)n(Cc1ccc(Br)cc1)c(=O)n2C
inactive: NCI-H23 lung 86.4% | NCI-H226 lung 84.1% | NCI-H322M lung 87.8% | HOP-62 NSCLC 108% | NCI-H460 lung 94.3% | HOP-92 NSCLC 61.1% | A549/ATCC NSCLC 83.9% | 786-0 renal 82% | COLO 205 colon 50.5% | DU-145 prostate 78.9% | K-562 leukemia 81% | MALME-3M melanoma 81.4% | MDA-MB-231 breast 69.2% | RXF 393 renal 81% | SF-268 CNS 68.4% | SF-295 CNS 98% | SF-539 CNS 79.1% | UACC-257 melanoma 88.5% | M14 melanoma 96.5%
active: NCI-H522 lung -26.6%

COc1ccc(-c2nn(-c3ccc(Cl)cc3)cc2-c2nc3ccccc3[nH]2)cc1
inactive: NCI-H23 lung 89.1% | NCI-H226 lung 91.4% | NCI-H322M lung 102% | HOP-62 NSCLC 113% | NCI-H460 lung 88.1% | HOP-92 NSCLC 97% | NCI-H522 lung 67.7% | A549/ATCC NSCLC 95.4% | 786-0 renal 103% | COLO 205 colon 101% | DU-145 prostate 120% | K-562 leukemia 89% | MALME-3M melanoma 98.5% | MDA-MB-231 breast 73% | RXF 393 renal 94.7% | SF-268 CNS 94.7% | SF-295 CNS 98.1% | SF-539 CNS 106% | UACC-257 melanoma 101% | M14 melanoma 90%

CN(Cc1cc(Cl)cc(Cl)c1O)Cc1cc(Cl)cc(Cl)c1O
inactive: NCI-H23 lung 76.9% | NCI-H226 lung 71.5% | NCI-H322M lung 54.9% | HOP-62 NSCLC 54.6% | NCI-H460 lung 45.6% | HOP-92 NSCLC 92.5% | NCI-H522 lung 72.2% | A549/ATCC NSCLC 61.2% | 786-0 renal 94.7% | COLO 205 colon 99.5% | DU-145 prostate 68.9% | K-562 leukemia 98.5% | MALME-3M melanoma 92.7% | MDA-MB-231 breast 78.5% | RXF 393 renal 81.8% | SF-268 CNS 62.6% | SF-295 CNS 58.1% | SF-539 CNS 81.9% | UACC-257 melanoma 82.4% | M14 melanoma 71%

COc1cc(-c2ccc3c(c2)NC(=O)/C3=C\c2ccc[nH]2)ccc1O
active: NCI-H460 lung 7.55% | NCI-H522 lung 6.78% | K-562 leukemia 5.55% | SF-295 CNS -19.6% | SF-539 CNS 0.982%
inactive: NCI-H23 lung 12.1% | NCI-H226 lung 39.6% | NCI-H322M lung 30.3% | HOP-62 NSCLC 27.8% | HOP-92 NSCLC 57.8% | A549/ATCC NSCLC 20.7% | 786-0 renal 14.8% | COLO 205 colon 25.2% | DU-145 prostate 17.8% | MALME-3M melanoma 66.4% | MDA-MB-231 breast 66.4% | RXF 393 renal 17.8% | SF-268 CNS 31.1% | UACC-257 melanoma 39.3% | M14 melanoma 34.1%

CC1=CC(=NN=c2cc(C)n([O-])c(C)c2)C=C(C)[N+]1=O
inactive: NCI-H23 lung 95.5% | NCI-H226 lung 64.2% | NCI-H322M lung 114% | HOP-62 NSCLC 79.6% | NCI-H460 lung 102% | HOP-92 NSCLC 93.2% | NCI-H522 lung 67.6% | A549/ATCC NSCLC 87.4% | 786-0 renal 79.3% | COLO 205 colon 29.8% | DU-145 prostate 107% | K-562 leukemia 85% | MALME-3M melanoma 106% | MDA-MB-231 breast 97.7% | RXF 393 renal 87.8% | SF-268 CNS 106% | SF-295 CNS 112% | SF-539 CNS 105% | UACC-257 melanoma 77.4% | M14 melanoma 77.2%

COc1cc2c(cc1-c1c(C)noc1C)ncc1nc(C3CCCC3)n([C@H](C)COC(F)F)c12
inactive: NCI-H23 lung 53.7% | NCI-H226 lung 48.1% | NCI-H322M lung 46.6% | HOP-62 NSCLC 32% | NCI-H460 lung 51% | HOP-92 NSCLC 20% | NCI-H522 lung 22.6% | A549/ATCC NSCLC 31.6% | 786-0 renal 45.9% | COLO 205 colon 23.9% | DU-145 prostate 67.7% | K-562 leukemia 23.5% | MALME-3M melanoma 71.1% | MDA-MB-231 breast 44.6% | RXF 393 renal 48.6% | SF-268 CNS 62.6% | SF-295 CNS 50.3% | SF-539 CNS 38.5% | UACC-257 melanoma 32.1% | M14 melanoma 40.9%
